Several values for one entry are separate records, joined by “and”; a condition that tells them apart may be missing. Identical values can stand only once. Compounds without any hit were thinned out: in the full panel of roughly 83,000, 20% have a hit.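 Negative percent growth values reflect cell death: -40 means 40% of the cells present at the start died, and -100 means all died.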 A number with no mark means an inactive call. Activity calls are given as the source filed them. How the source made its calls: active means growth percent below 10; inactive means the rest.

The assay deals with MDA-MB-468 breast. In words: NCI-60 one-dose screen, 48 h (100 = growth as untreated, 0 = no growth, -100 = all killed). Conditions: 10 µM unless noted.
Consider `Cn1c(COC(=O)NCCc2ccccn2)nc2c(N3CCOCC3)nc(Cl)nc21`, for which the growth was -51.1% (active).
For the compound `CC(C)(C)c1[nH]nc2c1C(c1cc3ccccc3[nH]c1=O)Nc1cc(C(=O)Nc3ccc(Cl)cc3)ccc1N2` (stereo unspecified), the growth is -15.9% (active).
The result for `CC(C)(O)c1cncc(-c2ccc3ncc(C#N)c(N4CCc5cc(F)c(Cl)cc54)c3c2)c1` reads 10.2%; that for `CCCCn1c(=O)c(-c2cc(-c3ccc(Cl)cc3)nc(-c3ccc(Cl)cc3)c2)cc2cc(C)ccc21`, 102%.
For the compound `COc1ccc(S(=O)(=O)Nc2c(/C=C\c3cc(OC)c(OC)c(OC)c3)ccc(OC)c2O)cc1`, the growth is 10.9%.
The same measure for `CC(C)(C)c1ccc(C(=O)Nc2nc3ccc(O)cc3s2)cc1`: 18.6%.
As to `CC1=C[C@H]2c3c(c(O)c(O)c4oc5ccccc5c(=O)c34)[C@H](c3cc(O)c(O)c4oc5ccccc5c(=O)c34)[C@H]2C(C)(C)C1`, the growth is 25.2%.
As for `Cn1ccnc1C(=O)/C=C/c1ccc(NC(=O)Nc2ccc(F)cc2)cc1`, the growth was 6.47% (active).
Consider `COc1ccc(-n2nc(C(=O)NCC(=O)O)nc2-c2ccccc2)cc1`, for which the growth was 115%.
The same measure for `CCCCCCCCCCCCCCCCOP(=O)([O-])OCC[N+](C)(C)C`: -24% (active); for `Cc1nc2ccccc2c(/C=C/c2ccc(F)cc2)c1C(N)=O`: 107%.
`O=C(/C=C/c1ccccn1)c1ccccc1O`: the growth was 41.6% and 70.3%.
The same measure for `S=C(Cc1ccc(-c2ccccc2)cc1)N1CCOCC1`: 90.8%; for `COc1cc(Cc2cc(OC)c(O)c(OC)c2)cc(OC)c1O`: 65.2%; for `c1ccc2[nH]c(Cc3nc4ccccc4[nH]3)nc2c1`: 102%.
As to `Cn1cc(-c2nnc(-c3cn(C)c4ncccc34)o2)c2ccccc21`, the growth was -11.4% (active).
`O=C1NCc2ccc3c(-c4cccc(Cl)c4)c[nH]c3c21`: the growth is 26.5%.
In the case of `Nc1c(C(=O)Nc2cccc3ncccc23)sc2nc3c(cc12)C(=O)CCC3`, the growth is 12.4%.
The result for `COc1cc(C2=NN(C(C)=O)C(c3ccc(OC(C)=O)cc3OC(C)=O)O2)c(OC(C)=O)c2ccccc12` (stereo unspecified) reads -9.39% (active).
The same measure for `O=C(/C=C/c1ccccc1)c1cccs1`: 80.2%; for `COc1ccc2c(c1)sc1nc(-c3ccccc3)c(-c3ccc(O)c(OC)c3)n12`: 107%.
In the case of `COc1ccc2c(c1)c(-c1cc(N)n3nc(-c4cn(C)c5ccc(OC)cc45)cc3n1)cn2C`, the growth was 142%.
The result for `CC(=O)O[C@]1(C)CC[C@H]2[C@H](CNCCc3ccc(Cl)cc3)C(=O)O[C@@H]2C2=C(C)C(=O)C[C@H]21` reads 47.3%; that for `Cc1cc(N)n(S(=O)(=O)c2oc(-c3ccccc3)nc2C#N)n1`, 72.9%; that for `COc1cc2c(c(OC)c1OC)C(=O)CC(c1cccc(C(=O)Nc3ccccc3Br)c1)O2` (stereo unspecified), 79.1%.
The result for `O=c1c2cc(F)ccc2sc2c(Nc3ccncc3)nc3ccccc3c12` reads 27.8%.

The values above are taken from PubChem BioAssay (NCI).
